Assay results taken from PubChem BioAssay (NCATS).
Values joined by “and” are separate entries in the source; they are usually repeats but may differ in a detail not shown here. Equal values may be shown once. Records with an inconclusive call do not appear. Where a call stands in place of a potency, no number is given. The source holds several records for some structures; these can differ, active in one and inactive in another. Active and inactive are the calls of the source. The call rests on the fitted dose curve; in most records, active means well fitted curve in the direction sought with a large enough effect; inconclusive means small, poorly fitted or top-dose-only effect, or another doubt; inactive means no such curve, though single readings can be large; an effect the other way counts as inactive or inconclusive.

How the values were obtained:
[1] = molecular target: Metallo-beta-lactamase type 2 (Klebsiella pneumoniae) (UniProt C7C422); experiment: qHTS to identify inhibitors of the New Delhi Metallo-beta-lactamase (NDM): assay validation screen against the NCATS LOPAC Collection (AID 1794843); details: NDM-1 enzyme, nitrocefin hydrolysis, absorbance 485 nm; series mostly up to 38.4 µM;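 further: nitrocefin turnover by NDM-1 measured as 485 nm absorbance at plateau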
Sequence of Metallo-beta-lactamase type 2 (Klebsiella pneumoniae) (C7C422 whole entry, looked up): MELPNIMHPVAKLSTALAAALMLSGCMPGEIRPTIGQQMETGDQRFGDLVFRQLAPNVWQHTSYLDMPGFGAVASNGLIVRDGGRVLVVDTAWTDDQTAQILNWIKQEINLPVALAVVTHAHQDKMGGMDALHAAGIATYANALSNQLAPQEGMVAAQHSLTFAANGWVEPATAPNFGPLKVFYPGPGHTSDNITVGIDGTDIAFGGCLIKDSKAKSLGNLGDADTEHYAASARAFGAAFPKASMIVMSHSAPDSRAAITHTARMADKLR
How it was run: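 Nitrocefin hydrolysis (50 uM substrate stock) by NDM-1, 2 nM final, was followed by 485 nm absorbance after compound preincubation; buffer was 50 mM HEPES pH 7.0, 1 uM ZnSO4, 0.01% Tween20.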

[2] = molecular target: Glutathione peroxidase 1 (Homo sapiens) (UniProt P07203); experiment: Primary qHTS Assay for Inhibitors of Recombinant Selenoprotein Glutathione Peroxidase 1 (GPX1) (AID 1845191); details: recombinant GPX1, GR-coupled NADPH fluorescence, 15 min; series mostly up to 48.8 µM; further: nearly all actives have a fitted effect of over 65% in size
Sequence of Glutathione peroxidase 1 (Homo sapiens) (P07203 whole entry, looked up): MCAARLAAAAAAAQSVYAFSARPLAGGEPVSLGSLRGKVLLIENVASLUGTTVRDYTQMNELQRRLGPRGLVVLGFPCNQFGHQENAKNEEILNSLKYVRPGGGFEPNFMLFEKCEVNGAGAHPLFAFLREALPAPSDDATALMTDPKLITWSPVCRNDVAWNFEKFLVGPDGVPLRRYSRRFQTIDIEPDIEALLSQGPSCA
How it was run: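 Recombinant GPX1 (10 nM final) was preincubated with compound for 30 min at room temperature, then reacted with 1 mM GSH, 0.5 mM CHP, 0.5 mM NADPH and 100 nM glutathione reductase; NADPH fluorescence (340/450 nm) was read at 0 and 15 min.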

[3] = molecular target: Phospholipid hydroperoxide glutathione peroxidase GPX4 (Homo sapiens) (UniProt P36969); experiment: Primary qHTS Assay for Inhibitors of Recombinant Selenoprotein Glutathione Peroxidase 4 (GPX4) (AID 1845192); details: recombinant GPX4, GR-coupled NADPH fluorescence, 15 min; series mostly up to 50 µM; further: nearly all actives have a fitted effect of over 65% in size; further: potency means the concentration at half of the fitted maximal effect
Sequence of Phospholipid hydroperoxide glutathione peroxidase GPX4 (Homo sapiens) (P36969 whole entry, looked up): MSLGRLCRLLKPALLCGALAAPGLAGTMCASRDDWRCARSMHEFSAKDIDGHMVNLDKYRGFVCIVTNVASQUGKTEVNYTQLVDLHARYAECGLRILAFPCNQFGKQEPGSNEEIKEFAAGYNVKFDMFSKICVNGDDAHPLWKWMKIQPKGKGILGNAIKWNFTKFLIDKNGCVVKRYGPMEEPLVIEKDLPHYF
How it was run: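 GR-coupled readout: 100 nM GR, 1 mM GSH, 0.5 mM NADPH; NADPH fluorescence (ex 340/em 450 nm) read at t=0 and after 15 min RT. GPX4 200 nM, preincubated 30 min with compound; substrate 0.5 mM CHP.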

[4] = Viability counterscreen for agonist of constitutive androstane receptor (CAR) against the NCATS DSHEA and TCM libraries (AID 1794838); details: HepG2 cell viability counterscreen, CAR agonist assay, co-treated with 0.75 µM CAR antagonist; series mostly up to 40 µM;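 further: HepG2 cells with CYP2B6 reporter and hCAR plus 0.75 µM PK11195 antagonist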
How it was run: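 Cell health was measured as CellTiter-Fluor signal in HepG2-CYP2B6-hCAR cells treated for 24 h with substances alongside the hCAR antagonist PK11195 (0.75 uM final).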

[5] = molecular target: Nuclear receptor subfamily 1 group I member 3 (Homo sapiens) (UniProt Q14994); experiment: Primary qHTS for agonist of constitutive androstane receptor (CAR) against the NCATS DSHEA and TCM libraries (AID 1794839); details: CAR agonist reporter cells, qHTS luminescence, CAR antagonist co-added at 0.75 µM; series mostly up to 40 µM;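 further: HepG2 cells expressing human CAR with a CYP2B6 reporter plus PK11195 antagonist; luciferase reporter luminescence read with ONE-Glo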
Sequence of Nuclear receptor subfamily 1 group I member 3 (Homo sapiens) (Q14994 whole entry, looked up): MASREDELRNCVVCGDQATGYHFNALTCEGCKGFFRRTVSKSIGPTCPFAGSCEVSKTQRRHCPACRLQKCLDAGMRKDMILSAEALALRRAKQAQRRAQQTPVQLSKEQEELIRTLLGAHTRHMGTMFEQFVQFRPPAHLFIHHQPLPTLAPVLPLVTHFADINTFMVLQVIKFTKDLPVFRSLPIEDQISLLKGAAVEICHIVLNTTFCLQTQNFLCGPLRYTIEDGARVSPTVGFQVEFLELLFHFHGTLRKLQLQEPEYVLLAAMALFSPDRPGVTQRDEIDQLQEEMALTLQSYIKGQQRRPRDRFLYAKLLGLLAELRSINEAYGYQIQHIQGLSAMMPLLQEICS
Excerpt: National Center for Advancing Translational Sciences (NCATS), Rockville, MD
National Institute of Health (NIH), Bethesda, Maryland
Dietary Supplements and Natural Products have minor oversight of their safety and efficacy. We assembled a collection of Dietary Supplements and Natural Products (DSNP) as well as Traditional Chinese Medicinal (TCM) Plant extracts, which were screened against an in vitro panel of assays, including a liver cytochrome p450 enzyme panel, CAR/PXR signaling pathways, and P-gp transporter assays, to assess their activity. This pipeline facilitated the interrogation of Natural Product-Drug Interaction (NaPDI) through prominent metabolizing pathways. In addition, we compared the activity profiles of the DSNP/TCM substances with those of an approved drug collection. Many of the approved drugs have well-annotated mechanisms of action (MOA) while the MOAs for most of the DSNP and TCM samples remain unknown. […] Overall, we highlight four significant bioactivity profiles (measured by p-values) as examples of this prediction. […]
8; Detector 1; Fluorescence intensity; ViewLux plate reader (excitation 405 nm, emission 540 nm). […]
11; Detector 2; Luminescence intensity; ViewLux. […]
8. Fluorescence intensity (Ex/Em = 405 nm/540 nm) is obtained using the ViewLux plate reader to determine cell viability. […]
10. Luminescence intensity is read using the ViewLux detector. […]

[6] = HepG2 viability counterscreen (readout 2: ATP content) against the NCATS DSHEA and TCM libraries (AID 1794840); details: ATP content luminescence; series mostly up to 27.3 µM
How it was run: (§1)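 Same wells read twice: first fluorescence from cleaved GF-AFC substrate (25 uM final, 30 min, 37C) for live-cell protease, then CellTiter-Glo luminescence after 30 min at room temperature for ATP. HepG2 cells were exposed ~24 h to substances.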

[7] = HepG2 viability counterscreen (readout 1: protease activity) against the NCATS DSHEA and TCM libraries (AID 1794841); details: qHTS concentration series; series mostly up to 27.3 µM;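 further: cells exposed to compounds for about 24 h before the protease read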
How it was run: as §1

OCCN(CCO)c1nc(N2CCCCC2)c2nc(N(CCO)CCO)nc(N3CCCCC3)c2n1
outcome [1]: inactive
Potency [2]: inactive
Potency [3]: inactive

C[C@H]1c2cccc(O)c2C(O)=C2C(=O)[C@]3(O)C(O)=C(C(N)=O)C(=O)[C@@H](N(C)C)[C@@H]3[C@@H](O)[C@@H]21
outcome [1]: inactive
Potency [2]: inactive

COc1nc(C)nc(Cl)c1NC1=NCCN1
outcome [1]: inactive
Potency [2]: inactive

O=c1c(O)c(-c2ccc(O)c(O)c2)oc2cc(O)cc(O)c12
outcome [4]: inactive
outcome [5]: inactive
outcome [6]: inactive
outcome [7]: inactive
outcome [1]: inactive
Potency [2]: inactive
Potency [3]: inactive

O=C(c1ccc(OCCN2CCCCC2)cc1)c1c(-c2ccc(O)cc2)sc2cc(O)ccc12
outcome [1]: inactive
Potency [2]: inactive

CN(C)CCC=C1c2ccccc2C=Cc2ccccc21
outcome [1]: inactive
Potency [2]: inactive

Cn1c(=O)c2c(ncn2C)n(C)c1=O
outcome [4]: inactive
outcome [5]: inactive
outcome [6]: inactive
outcome [7]: inactive
Potency [2]: inactive

CS(=O)(=O)Nc1ccc([N+](=O)[O-])cc1Oc1ccccc1
outcome [1]: inactive
Potency [2]: inactive
Potency [3]: inactive

Cn1cnc2c1c(=O)[nH]c(=O)n2C
outcome [1]: inactive
Potency [2]: inactive

COc1cc2nc(N(C)CCCNC(=O)C3CCCO3)nc(N)c2cc1OC (stereo unspecified)
outcome [1]: inactive
Potency [2]: inactive

CC(C)Cc1ccc(C(C)C(=O)O)cc1 (stereo unspecified)
outcome [1]: inactive
Potency [2]: inactive

CC(C)(Oc1ccc(C2CC2(Cl)Cl)cc1)C(=O)O (stereo unspecified)
outcome [1]: inactive
Potency [2]: inactive

Cc1ccc(C(=O)Nc2ccc(S(=O)(=O)O)c3cc(S(=O)(=O)O)cc(S(=O)(=O)O)c23)cc1NC(=O)c1cccc(NC(=O)Nc2cccc(C(=O)Nc3cc(C(=O)Nc4ccc(S(=O)(=O)O)c5cc(S(=O)(=O)O)cc(S(=O)(=O)O)c45)ccc3C)c2)c1
outcome [1]: inactive
Potency [2]: inactive
Potency [3]: inactive and 7 µM (active)

COc1ccc2[nH]cc(CCNC(C)=O)c2c1
outcome [1]: inactive
Potency [2]: inactive

CN1C(C(=O)Nc2ccccn2)=C(O)c2ccccc2S1(=O)=O
outcome [1]: inactive
Potency [2]: inactive

CC(CCc1ccc(O)cc1)NCCc1ccc(O)c(O)c1 (stereo unspecified)
outcome [1]: inactive
Potency [2]: inactive

Cc1cn([C@H]2C=C[C@@H](CO)O2)c(=O)[nH]c1=O
outcome [1]: inactive
Potency [2]: inactive

CCCCc1oc2ccccc2c1C(=O)c1cc(I)c(OCCN(CC)CC)c(I)c1
outcome [1]: inactive
Potency [2]: inactive

CCc1cccc2c3c([nH]c12)C(CC)(CC(=O)O)OCC3 (stereo unspecified)
outcome [1]: inactive
Potency [2]: inactive

O=c1[nH]cc(F)c(=O)[nH]1
outcome [1]: inactive
Potency [2]: inactive

CN(C)CCCN1c2ccccc2CCc2ccc(Cl)cc21
outcome [1]: inactive
Potency [2]: inactive

CN1CCN2c3ccccc3Cc3ccccc3C2C1 (stereo unspecified)
outcome [1]: inactive
Potency [2]: inactive

Cc1cnc(C(=O)NCCc2ccc(S(=O)(=O)NC(=O)NC3CCCCC3)cc2)cn1
outcome [1]: inactive
Potency [2]: inactive

Cc1cc(C(C)(C)C)cc(C)c1CC1=NCCN1
outcome [1]: inactive
Potency [2]: inactive
Potency [3]: inactive

COc1cc2nc(N3CCN(C(=O)c4ccco4)CC3)nc(N)c2cc1OC
outcome [1]: inactive

CC(C)C(=O)Nc1ccc([N+](=O)[O-])c(C(F)(F)F)c1
outcome [1]: inactive
Potency [2]: inactive
Potency [3]: inactive

OCCN1CCN(CCCN2c3ccccc3Sc3ccc(C(F)(F)F)cc32)CC1
outcome [1]: inactive
Potency [2]: inactive

Clc1ccc(C(c2ccccc2Cl)C(Cl)Cl)cc1 (stereo unspecified)
outcome [1]: inactive
Potency [2]: inactive

O=C1c2c(O)ccc(O)c2C(=O)c2c(NCCNCCO)ccc(NCCNCCO)c21
outcome [1]: inactive
Potency [2]: inactive

CC#C[C@]1(O)CC[C@H]2[C@@H]3CCC4=CC(=O)CCC4=C3[C@@H](c3ccc(N(C)C)cc3)C[C@@]21C
outcome [1]: inactive
Potency [2]: inactive

Nc1nnc(-c2cccc(Cl)c2Cl)c(N)n1
outcome [1]: inactive
Potency [2]: inactive
Potency [3]: inactive

CCOC(=O)Nc1ccc(NCc2ccc(F)cc2)nc1N
outcome [1]: inactive
Potency [2]: inactive
Potency [3]: inactive

COc1ccccc1N1CCN(CC(O)COc2cccc3ccccc23)CC1 (stereo unspecified)
outcome [1]: inactive
Potency [2]: inactive

CC[N+](CC)(CC)CCOc1cccc(OCC[N+](CC)(CC)CC)c1OCC[N+](CC)(CC)CC
outcome [1]: inactive
Potency [2]: inactive

COC(=O)Nc1nc2ccc(C(=O)c3cccs3)cc2[nH]1
outcome [1]: inactive
Potency [2]: inactive
Potency [3]: inactive

COc1ccc(C2CNC(=O)C2)cc1OC1CCCC1 (stereo unspecified)
outcome [1]: inactive
Potency [2]: inactive
Potency [3]: inactive

CN1CCC(=C2c3ccccc3CC(=O)c3sccc32)CC1
outcome [1]: inactive
Potency [2]: inactive
Potency [3]: inactive

O=C(Nc1ccc([N+](=O)[O-])cc1Cl)c1cc(Cl)ccc1O
outcome [1]: inactive
Potency [2]: inactive
Potency [3]: inactive

N[C@@H](Cc1c[nH]c2ccc(O)cc12)C(=O)O
outcome [1]: inactive
Potency [2]: inactive
Potency [3]: inactive

NC(=O)NO
outcome [1]: inactive
Potency [2]: inactive
Potency [3]: inactive

CCOC(=O)C(C)(C)Oc1ccc(Cl)cc1
outcome [1]: inactive
Potency [2]: inactive
Potency [3]: inactive

Nc1c2c(nc3ccccc13)CCCC2
outcome [1]: inactive
Potency [2]: inactive
Potency [3]: inactive

CC(C)(C)C(=O)Oc1ccc(S(=O)(=O)Nc2ccccc2C(=O)NCC(=O)O)cc1
outcome [1]: inactive
Potency [2]: inactive
Potency [3]: inactive

NCCc1cnc[nH]1
outcome [1]: inactive
Potency [2]: inactive
Potency [3]: inactive

CN1CCN(CCCN2c3ccccc3Sc3ccc(Cl)cc32)CC1
outcome [1]: inactive
Potency [2]: inactive
Potency [3]: inactive

CN1CCC(=C2c3ccccc3C=Cc3ccccc32)CC1
outcome [1]: inactive
Potency [2]: inactive
Potency [3]: inactive

CC(=O)OCC(CCn1cnc2cnc(N)nc21)COC(C)=O
outcome [1]: inactive
Potency [2]: inactive
Potency [3]: inactive
